# From PubChem BioAssay (NCI)
# “And” between values parts separate entries of the source, which are not always exact repeats. Equal entries are not always repeated. The panel holds about 83,000 compounds, 20% with a hit somewhere; the sample as a whole holds those more often.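 How to read the values: 0–100, growth inhibition (40 = 60% inhibited); 0, no net growth; -100 to 0, cell death (-40 = 40% of starting cells died; -100 = all dead).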 The source made the active and inactive calls.
# Test system: IGROV1 ovarian
# Test: NCI-60 one-dose screen, 48 h (100 = growth as untreated, 0 = no growth, -100 = all killed)
# Settings: 0.01 µM
# Procedure: Growth inhibition of the IGROV1 human tumor cell line is measured as a screen for anti-cancer activity. Cells are grown in 96 well plates and exposed to the test compound for 48 hours. Compounds are tested at a single concentration, which is 10^-5 M for most compounds. The reported endpoint is percent growth (GI% or GIPRCNT), where numbers from 0 - 100% represent growth inhibition, and numbers from -100% - 0 represent cell death. For example, a value of 40 represents 60% growth inhibition. A value of 0 means no net growth occurred over the course of the experiment. A value of -40 indicates 40% of cells at the beginning of the experiment died by the end of the experiment. A value of -100 means all cells are dead at the end of the experiment.
# NCI-60 Human Tumor Cell Lines Screen was performed using the standard one-dose NCI protocol, which is described in more detail at https://dtp.cancer.gov/discovery_development/nci-60/default.htm.
# Compounds with GIPRCNT values below 10 were considered active. Activity score was based on GIPRCNT using the following formula: […]
# Score is 0 for GIPRCNT values of 100 or above, 50 for GIPRCNT values of 0, and 100 for GIPRCNT values of -100.
row,Structure (SMILES),growth
1,CC(=O)O[C@H]1C(=O)[C@@]2(C)[C@H]([C@H](OC(=O)c3ccccc3)[C@]3(O)C[C@H](OC(=O)[C@H](O)[C@@H](NC(=O)c4ccccc4)c4ccccc4)C(C)=C1C3(C)C)[C@]1(OC(C)=O)CO[C@@H]1C[C@@H]2O,39% (inactive)

# Same assay, conditions: 2.5 µM
row,Structure (SMILES),growth
1,CC(=O)O[C@H]1C(=O)[C@@]2(C)[C@H]([C@H](OC(=O)c3ccccc3)[C@]3(O)C[C@H](OC(=O)[C@H](O)[C@@H](NC(=O)c4ccccc4)c4ccccc4)C(C)=C1C3(C)C)[C@]1(OC(C)=O)CO[C@@H]1C[C@@H]2O,32.2% (inactive)

# Same assay, conditions: 5 µM
row,Structure (SMILES),growth
1,CC(=O)O[C@H]1C(=O)[C@@]2(C)[C@H]([C@H](OC(=O)c3ccccc3)[C@]3(O)C[C@H](OC(=O)[C@H](O)[C@@H](NC(=O)c4ccccc4)c4ccccc4)C(C)=C1C3(C)C)[C@]1(OC(C)=O)CO[C@@H]1C[C@@H]2O,35.2% (inactive)

# Same assay, conditions: 10 µM
row,Structure (SMILES),growth
1,O=C1c2cccc3cc([N+](=O)[O-])cc(c23)C(=O)N1CCN1CCCC1,-2.59% (active)
2,CC[C@@]1(OC(=O)CN(C)C)C(=O)OCc2c1cc1n(c2=O)Cc2cc3c(N)cccc3nc2-1,-3.28% (active)
3,O=C1C(Cl)=C(Cl)C(Cl)(Cl)C(Cl)C1(Cl)Cl (stereo not given),90.9% (inactive)
4,COc1cccc(C(c2cc3c(cc2O)OCO3)N2CCOCC2)c1OC (stereo not given),101% (inactive)
5,Cc1cc(Cl)ccc1NC(=O)/C(Cl)=C1/Sc2ccccc2NC1=O,68.7% (inactive)
6,N#C/C(=C/N1C(=O)/C(=C/c2ccc([N+](=O)[O-])cc2)SC1=S)c1nc2ccccc2s1,69.8% (inactive)
7,O=C(NC(=S)Nc1ccccn1)c1ccccc1,78.7% (inactive)
8,Cn1c2nc3ccccc3c-2nc2ccccc21,79.8% (inactive) and 61.6% (inactive)
9,O=c1[nH]cc(/C=N\Nc2ccccc2)c(=O)[nH]1,53.9% (inactive)
10,Cc1cc(O)c2c(c1O)C(=O)C13C(=C2O)C(=O)C2C(O)C1C1C(O)C3C(=O)C3=C(O)c4c(O)cc(C)c(O)c4C(=O)C321 (stereo not given),10.3% (inactive)
11,CC(=O)O[C@H]1C(=O)[C@@]2(C)[C@H]([C@H](OC(=O)c3ccccc3)[C@]3(O)C[C@H](OC(=O)[C@H](O)[C@@H](NC(=O)c4ccccc4)c4ccccc4)C(C)=C1C3(C)C)[C@]1(OC(C)=O)CO[C@@H]1C[C@@H]2O,-24.8% (active) and 39.1% (inactive)
12,COc1ccc(N)c2c1C(=O)c1ccccc1C2=O,88.7% (inactive)
13,O=Nc1ccc(Nc2ccccc2)cc1,102% (inactive)
14,CN(CC(=O)O)c1ccc(/C=C/c2ccnc3ccccc23)cc1,77.4% (inactive)
15,N#CC(=C1C=CC(=NO)C=C1)c1ccccc1,24.5% (inactive)
16,S=P(N1CC1)(N1CC1)N1CC1,101% (inactive) and 78.2% (inactive)
17,COc1ccc(C(C#N)=C2C=CC(=NO)C=C2)cc1,60.9% (inactive)
18,CCC(C)(c1ccc(O)c(C)c1)c1ccc(O)c(C)c1,85.5% (inactive)

row,Structure (SMILES),growth
1,COc1ccc2c(c1)[nH]c1c(/C=C/c3ccccc3)nccc12,-15.7% (active)
2,S=C1SCN(CCc2ccccc2)CN1CCc1ccccc1,105% (inactive)
3,O=C1C=CC(=O)N1c1ccc(N2C(=O)C=CC2=O)cc1,105% (inactive)
4,O=C(O)c1ccccc1.[Ag],116% (inactive)
5,O=[N+]([O-])c1cc(S(=O)(=O)Nc2ccccc2)ccc1Cl,96.1% (inactive)
6,CN(C)CCNc1cccc2sc3ccc(O)cc3c(=O)c12,50.1% (inactive)
7,Nc1nc(N)c2cc(Sc3ccc4ccccc4c3)ccc2n1,27.8% (inactive)
8,Cc1cc(C)c(N2C(=O)CC(Sc3ccccc3N)C2=O)c(C)c1 (stereo not given),92% (inactive)
9,CCC(=O)Oc1ccc(/C=N/NC(N)=S)nc1,45% (inactive)
10,Cc1cc(N=C2C=CC(=[N+](C)C)C=C2)c(N)cc1N,109% (inactive)
11,Cc1c(-c2ccccc2)[nH]c2ccccc12,103% (inactive)
12,O=C1c2ccccc2CCC1(Br)Br,88.4% (inactive)
13,O=C(CNS(=O)(=O)Cc1ccccc1)NNc1ccccc1,65.5% (inactive)
14,O=S(=O)(c1cc(Cl)ccc1O)c1cc(Cl)ccc1O,83.5% (inactive)
15,NCc1c(O)ccc2ccccc12,94.7% (inactive)
16,CN(C)c1ccc(/C=C/c2ccnc3ccccc23)cc1N,65.7% (inactive)
17,CC1CCC2(C(=O)O)CCC3(C)C(=CCC4C5(C)CC(O)C(O)C(C)(CO)C5C(O)CC43C)C2C1C (stereo not given),92.8% (inactive)
18,COc1cc(N)ccc1Nc1c2ccccc2nc2ccccc12,60.8% (inactive)

# Same assay, conditions: 100 µM
row,Structure (SMILES),growth
1,S=P(N1CC1)(N1CC1)N1CC1,70.7% (inactive)
